Assay results taken from PubChem BioAssay.
The source made the active and inactive calls.

Legend:
[1] = small molecules captured by biotinylated probe aFSTL3 – biochemical, small-molecule microarray, fluorescence 635/667, stem cell growth factor project, primary screen (AID 1064); conditions: higher = more signal;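 also: measures binding of the biotinylated anti-FSTL3 antibody to printed compounds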
[2] = binders from COS7 lysate, DM2A8 probe, primary screen, torsin A project, cell lysate, small-molecule microarray, fluorescence 635/667 (AID 1065); conditions: higher = more signal, COS7 lysate expressing mutant human TOR1A
[3] = small molecules captured by biotinylated probe aFGF2 – biochemical, small-molecule microarray, fluorescence 635/667, stem cell growth factor project, primary screen (AID 1067); conditions: higher = more signal;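 also: measures binding of biotinylated aFGF2 protein to printed compounds on slides; z-score merges feature fluorescence and signal-to-noise across triplicate slides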
[4] = small molecules captured by biotinylated probe aFGF10 – biochemical, small-molecule microarray, fluorescence 635/667, stem cell growth factor project, primary screen (AID 1071); conditions: higher = more signal;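 also: score merges 667 nm spot intensity and signal to noise from triplicate slides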
[5] = target: Neurogenic locus notch homolog protein 2 (Homo sapiens) (UniProt Q04721); assay: small molecules binding Notch2 protein – biochemical, small-molecule microarray, 635 nm fluorescence, stem cell growth factors, primary screen (AID 1073); conditions: higher = more signal
[6] = target: Pro-neuregulin-1, membrane-bound isoform (Homo sapiens) (UniProt Q02297); assay: small molecules binding neuregulin-1 protein – biochemical, small-molecule microarray, fluorescence 635/667, psychiatric disease protein project, primary screen (AID 1075); conditions: NRG1 binding, 635 nm fluorescence, higher = more signal;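 also: score combines 667 nm spot fluorescence with signal to noise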
[7] = system: Neuregulin-1 EGF-like domain; assay: small molecules binding NRG1 EGF domain – biochemical, small-molecule microarray, 635 nm fluorescence, primary screen (AID 1081); conditions: higher = more signal;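 also: binding of the protein to compounds printed on small-molecule microarray slides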
[8] = FRG1 expression reporter modulators in myotubes – cell-based, C2C12 myotubes, firefly/Renilla luciferase, luminescence, FRG1 inhibition for FSHD, primary screen (AID 1084); conditions: FRG1 promoter luciferase, higher = more signal, called active from +8 up or from −8 down
[9] = small molecules captured by biotinylated probe aFST – biochemical, small-molecule microarray, fluorescence 635/667, stem cell growth factor project, primary screen (AID 1086); conditions: higher = more signal;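 also: score merges 667 nm fluorescence with signal-to-noise of each printed compound spot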
[10] = binders of probe aHhip on microarray, primary screen, stem cell growth factor project, biochemical, small-molecule microarray, fluorescence 635/667 (AID 1087); conditions: higher = more signal;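 also: score merges spot fluorescence at 667nm with spot signal to noise ratio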

Sequence of Neurogenic locus notch homolog protein 2 (Homo sapiens) (Q04721 whole entry, looked up, canonical isoform): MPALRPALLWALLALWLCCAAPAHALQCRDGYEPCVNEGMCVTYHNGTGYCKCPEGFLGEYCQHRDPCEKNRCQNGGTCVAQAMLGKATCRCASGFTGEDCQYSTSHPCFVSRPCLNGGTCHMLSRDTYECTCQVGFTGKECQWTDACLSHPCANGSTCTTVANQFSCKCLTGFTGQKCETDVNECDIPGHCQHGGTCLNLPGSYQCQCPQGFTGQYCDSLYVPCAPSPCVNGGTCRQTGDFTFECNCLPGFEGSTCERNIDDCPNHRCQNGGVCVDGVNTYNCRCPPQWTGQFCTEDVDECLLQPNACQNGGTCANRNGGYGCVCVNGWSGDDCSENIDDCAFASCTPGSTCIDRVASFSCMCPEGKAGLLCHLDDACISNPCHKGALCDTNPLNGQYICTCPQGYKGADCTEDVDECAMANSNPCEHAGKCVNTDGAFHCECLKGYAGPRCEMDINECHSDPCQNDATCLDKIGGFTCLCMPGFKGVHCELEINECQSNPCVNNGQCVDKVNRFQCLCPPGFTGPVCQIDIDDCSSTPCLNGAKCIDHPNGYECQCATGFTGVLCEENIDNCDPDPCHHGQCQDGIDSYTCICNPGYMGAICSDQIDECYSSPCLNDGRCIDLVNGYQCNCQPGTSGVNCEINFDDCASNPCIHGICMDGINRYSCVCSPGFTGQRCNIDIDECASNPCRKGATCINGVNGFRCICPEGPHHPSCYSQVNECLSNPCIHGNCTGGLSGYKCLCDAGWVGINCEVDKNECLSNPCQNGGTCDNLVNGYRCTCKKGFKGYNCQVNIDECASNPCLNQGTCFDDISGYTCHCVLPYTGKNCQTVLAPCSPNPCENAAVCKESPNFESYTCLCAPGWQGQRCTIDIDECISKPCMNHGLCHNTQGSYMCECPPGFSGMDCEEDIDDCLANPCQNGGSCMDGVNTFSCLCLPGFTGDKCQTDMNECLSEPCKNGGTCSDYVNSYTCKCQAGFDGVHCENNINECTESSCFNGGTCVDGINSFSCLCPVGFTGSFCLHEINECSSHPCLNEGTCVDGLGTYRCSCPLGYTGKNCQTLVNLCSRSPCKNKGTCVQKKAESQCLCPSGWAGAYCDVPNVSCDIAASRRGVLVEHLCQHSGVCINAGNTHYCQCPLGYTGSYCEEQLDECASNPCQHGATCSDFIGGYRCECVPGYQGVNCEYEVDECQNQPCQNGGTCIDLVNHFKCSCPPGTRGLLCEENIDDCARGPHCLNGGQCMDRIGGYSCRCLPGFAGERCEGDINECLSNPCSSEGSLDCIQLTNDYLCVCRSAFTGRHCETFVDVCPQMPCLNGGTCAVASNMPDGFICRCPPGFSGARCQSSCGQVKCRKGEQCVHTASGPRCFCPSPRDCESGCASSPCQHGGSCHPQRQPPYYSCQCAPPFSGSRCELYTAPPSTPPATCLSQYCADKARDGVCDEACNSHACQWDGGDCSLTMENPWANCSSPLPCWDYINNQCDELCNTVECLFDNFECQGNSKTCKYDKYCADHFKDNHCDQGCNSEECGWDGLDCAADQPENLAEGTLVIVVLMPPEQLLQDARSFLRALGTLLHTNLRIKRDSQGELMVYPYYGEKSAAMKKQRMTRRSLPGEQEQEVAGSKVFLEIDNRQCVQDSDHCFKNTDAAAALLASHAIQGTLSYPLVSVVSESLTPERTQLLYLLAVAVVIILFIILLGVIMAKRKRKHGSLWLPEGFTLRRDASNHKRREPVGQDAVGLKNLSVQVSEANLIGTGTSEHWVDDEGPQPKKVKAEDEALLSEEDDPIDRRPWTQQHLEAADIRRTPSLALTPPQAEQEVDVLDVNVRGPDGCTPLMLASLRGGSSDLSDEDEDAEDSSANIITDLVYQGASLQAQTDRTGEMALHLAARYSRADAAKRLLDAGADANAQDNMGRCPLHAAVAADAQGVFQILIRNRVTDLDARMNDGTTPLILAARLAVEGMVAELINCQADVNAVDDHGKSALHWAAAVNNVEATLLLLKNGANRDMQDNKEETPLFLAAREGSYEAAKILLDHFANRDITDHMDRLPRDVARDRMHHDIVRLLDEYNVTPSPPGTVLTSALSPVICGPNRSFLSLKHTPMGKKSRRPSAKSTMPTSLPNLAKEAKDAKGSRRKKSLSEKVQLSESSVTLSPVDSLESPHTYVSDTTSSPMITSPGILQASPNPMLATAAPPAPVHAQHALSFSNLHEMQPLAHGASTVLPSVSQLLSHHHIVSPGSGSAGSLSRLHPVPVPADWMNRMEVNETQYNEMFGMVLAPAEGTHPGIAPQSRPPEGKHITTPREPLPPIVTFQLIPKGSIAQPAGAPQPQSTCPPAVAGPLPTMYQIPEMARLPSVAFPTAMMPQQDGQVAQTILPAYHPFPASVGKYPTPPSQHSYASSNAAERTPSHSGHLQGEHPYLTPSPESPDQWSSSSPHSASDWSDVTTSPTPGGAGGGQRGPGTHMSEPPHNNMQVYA
Sequence of Pro-neuregulin-1, membrane-bound isoform (Homo sapiens) (Q02297 whole entry, looked up, the tested form may be a part, canonical isoform): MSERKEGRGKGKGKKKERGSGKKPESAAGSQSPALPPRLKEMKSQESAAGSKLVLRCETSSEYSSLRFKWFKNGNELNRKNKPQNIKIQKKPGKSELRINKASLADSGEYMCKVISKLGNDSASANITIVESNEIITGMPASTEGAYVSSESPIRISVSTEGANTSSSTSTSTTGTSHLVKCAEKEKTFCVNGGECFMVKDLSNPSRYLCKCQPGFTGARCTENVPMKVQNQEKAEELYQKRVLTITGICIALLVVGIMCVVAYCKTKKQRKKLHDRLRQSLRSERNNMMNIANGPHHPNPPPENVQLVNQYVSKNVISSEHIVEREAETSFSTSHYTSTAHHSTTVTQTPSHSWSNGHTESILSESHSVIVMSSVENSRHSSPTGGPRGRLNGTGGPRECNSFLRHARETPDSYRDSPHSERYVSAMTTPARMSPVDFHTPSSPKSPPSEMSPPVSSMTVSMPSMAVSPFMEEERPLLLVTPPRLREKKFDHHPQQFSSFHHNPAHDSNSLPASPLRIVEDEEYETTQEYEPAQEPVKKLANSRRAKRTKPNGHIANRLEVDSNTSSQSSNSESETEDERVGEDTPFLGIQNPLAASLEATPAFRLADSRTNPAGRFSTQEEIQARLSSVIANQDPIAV

| SMILES | composite z-score [1] | composite z-score [2] | composite z-score [3] | composite z-score [4] | composite z-score [5] | composite z-score [6] | composite z-score [7] | z-score [8] | composite z-score [9] | composite z-score [10] |
| --- | --- | --- | --- | --- | --- | --- | --- | --- | --- | --- |
| O=C1C[C@@H](O)[C@@H](O)[C@@H]2[C@@H]3C(=O)N(c4ccc(F)cc4F)C(=O)[C@@H]3CC[C@H]12 | -0.517 | 0.248 | -0.1 | 0.648 | 0.601 | 0.0794 | 0.354 | -0.536 (inactive) | 0.201 | 0.0373 |
| C[C@@H](c1ccccc1)N1C(=O)[C@H]2[C@H]3[C@H](O)[C@H](O)CC(=NOCc4ccccc4)[C@@H]3CC[C@H]2C1=O | 1.67 | -0.0647 | -0.0203 | 0.0018 | -0.578 | -0.258 | -0.521 | 0.717 (inactive) | 0.401 | -0.0672 |
| COC(=O)[C@H](C)NC(=O)CCC1CC(OC(=O)NCc2ccc3c(c2)OCO3)CC2(CCCC(COC(=O)NCCCN3CCCC3=O)O2)O1 (stereo not given in full) | -0.869 | 0.62 | -0.0397 | 0.469 | 0.829 | 0.357 | 1.04 | -0.787 (inactive) | 1.3 | 0.0373 |
| CCOC(=O)NN=C1C[C@@H](O)[C@@H](O)[C@@H]2[C@@H]3C(=O)N(CC)C(=O)[C@@H]3CC[C@H]12 | -0.431 | 0.36 | -0.1 | 0.389 | 0.384 | -0.313 | 0.539 | -0.323 (inactive) | 0.007 | -0.153 |
| CCOC(=O)[C@H](Cc1ccccc1)NC(=O)CCC1CC(OC(=O)NCc2cccc3ccccc23)CC2(CCCC(COC(=O)NCCc3ccccc3OC)O2)O1 (stereo not given in full) | -0.568 | 0.0631 | -0.0538 | 0.586 | 0.967 | 0.341 | 1.02 | 1.37 (inactive) | 0.327 | 0.0623 |
| COc1ccc(COC(=O)NN=C2C[C@@H](O)[C@@H](O)[C@@H]3[C@@H]4C(=O)N([C@@H](C)c5ccccc5)C(=O)[C@@H]4CC[C@H]23)cc1 | 1.87 | 0.287 | -0.0614 | -0.129 | -0.249 | -0.413 | -0.592 | -0.797 (inactive) | 0.951 | -0.226 |
| O=C1[C@H]2[C@H]3[C@H](O)[C@H](O)CC(=NO[C@@H]4O[C@H](CO)[C@@H](O)[C@H](O)[C@H]4O)[C@H]3CC[C@H]2C(=O)N1c1ccc(F)cc1F | 0.552 | 0.75 | 0.0159 | 0.265 | 0.51 | -0.557 | -0.977 | 0.404 (inactive) | 0.437 | -0.0296 |
| CC(CCC(=O)OC[C@H]1O[C@H](C#Cc2ccccc2)C=C[C@@H]1Oc1ccc(C)cc1)=NO[C@@H](C)c1cc(-c2c(C)cc(C)cc2C)no1 | -0.0913 | -1.14 | -0.144 | -0.558 | -1.58 | 0.122 | -0.525 | 0.87 (inactive) | -0.213 | 0.312 |
| O=C1C=C[C@@H](O)[C@@H]2[C@@H]3C(=O)N(c4cccc(Oc5ccccc5)c4)C(=O)[C@@H]3CC[C@@H]12 | -0.575 | -0.285 | -0.0527 | -0.102 | 0.493 | -0.04 | 0.588 | 0.485 (inactive) | 0.241 | -0.274 |
| COC(=O)[C@H](C)NC(=O)CCC1CC(OC(=O)NCCc2ccc(F)cc2)CC2(CCCC(COC(=O)NCCc3ccccc3OC)O2)O1 (stereo not given in full) | -0.93 | -0.328 | -0.172 | 0.706 | 1.16 | 0.608 | 0.729 | -0.0438 (inactive) | -0.0835 | -0.361 |
| COc1ccc(COC(=O)NN=C2C[C@@H](O)[C@@H](O)[C@@H]3[C@@H]4C(=O)N(Cc5ccccc5)C(=O)[C@@H]4CC[C@@H]23)cc1 | -0.512 | -0.0209 | -0.0286 | 0.291 | 0.383 | -0.271 | -0.214 | 0.364 (inactive) | 0.268 | 0.0183 |
| CC(C)CON=C1C[C@@H](O)[C@@H](O)[C@@H]2[C@@H]3C(=O)N(Cc4ccc5c(c4)OCO5)C(=O)[C@@H]3CC[C@@H]12 | -0.345 | -0.142 | 0.0138 | 0.11 | -0.0138 | 0.474 | 0.814 | -0.197 (inactive) | -0.141 | 0.0659 |
| CCOC(=O)CCN1C(=O)[C@H]2[C@H]3[C@H](O)[C@H](O)CC(=NO[C@@H]4O[C@H](CO)[C@@H](O)[C@H](O)[C@H]4O)[C@@H]3CC[C@H]2C1=O | -0.512 | 1.86 | -0.129 | 1.04 | 1.31 | 0.254 | 1.14 | -0.389 (inactive) | 0.675 | -0.0296 |
| CCOC(=O)[C@H](CC(C)C)NC(=O)CCC1CC(OC(=O)NCCc2ccc(F)cc2)CC2(CCCC(COC(=O)NCCCN3CCCC3=O)O2)O1 (stereo not given in full) | -0.547 | -0.0261 | -0.0922 | 0.403 | 0.951 | -0.0939 | 0.763 | 0.404 (inactive) | -0.015 | -0.0994 |
| CC(=O)OC[C@H]1O[C@H](CCON=C(C)C)C=C[C@@H]1OC(C)=O | -0.711 | -0.224 | -0.116 | 0.146 | 0.121 | -0.172 | -0.529 | 0.2 (inactive) | 0.36 | -0.0645 |
| CO[C@H]1COC(=O)CCC[C@H](C)[C@H](OC)COC(=O)CC=C[C@@H]1C | -0.535 | 1.95 | -0.142 | -0.692 | -0.497 | -0.441 | -0.291 | -0.948 (inactive) | -0.168 | 0.0922 |
| CCCC[C@H]1CN2[C@@H](CC[C@@H](C)[C@@H]2c2ccc(Br)cc2)C(=O)O1 | -0.333 | 0.389 | -0.0894 | -0.947 | 0.564 | 1.19 | 1.11 | -0.374 (inactive) | 0.253 | 0.0722 |
